Measured values published in PubChem BioAssay.
Records with an inconclusive call do not appear. The source made the active and inactive calls.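 The calls were made as follows, unless noted: active = inhibition above 50%, about 3 SD of the validation set; inactive = the rest.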

Legend:
[1] = rapamycin-like changes in RPL19A-GFP expression – cell-based, S. cerevisiae, multiplex flow cytometry, primary screen (AID 1862; in the data active = percent of DMSO control GFP below about 86%;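 also: lower values mimic rapamycin by blocking the RPL19A rise seen in DMSO cells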); details: S. cerevisiae RPL19A-GFP strain, flow cytometry fluorescence, 3 h; at 10 µM; stronger effect = lower value
[2] = TOR pathway GLN3 branch reporter MEP2-GFP changes – S. cerevisiae, multiplex flow cytometry, primary screen (AID 1867;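 active = GFP response, as percent of the DMSO control, above the screen-wide mean plus 3 SD, about 139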;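 also: median GFP channel fluorescence of barcode-gated MEP2-GFP cells measured by flow cytometry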); details: S. cerevisiae MEP2-GFP strain, 3 h, at 10 µM, stronger effect = higher value, 100% means same as DMSO wells
[3] = TOR pathway RTG branch CIT2 reporter changes – S. cerevisiae, GFP fusion, multiplex flow cytometry, primary screen (AID 1870;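 active = percent response above a set limit, the screen-wide mean plus 3 SD, cut at about 130% in these data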;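 also: barcoded CIT2-GFP strain pooled with four other GFP strains with rapamycin as positive control; median GFP fluorescence per well over plate mean of DMSO wells so 100% = DMSO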); details: S. cerevisiae CIT2-GFP expression, 3 h, at 10 µM, stronger effect = higher value
[4] = TOR pathway LAP4-GFP level changes – S. cerevisiae, multiplex flow cytometry, primary screen (AID 1873;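 active = GFP signal, as percent of the solvent control, above the screen mean plus 3 SD, about 149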); details: S. cerevisiae LAP4-GFP expression, 3 h, at 10 µM, stronger effect = higher value
[5] = yeast AGP1-GFP level changes, GLN3 branch – cell-based, multiplex flow cytometry, S. cerevisiae, primary screen (AID 1887;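 active = GFP signal above the screen-wide mean plus 3 SD, that is over about 124.5% of the solvent control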;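 also: AGP1-GFP fusion strain of S. cerevisiae within a five-strain barcoded multiplex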); details: 3 h, at 10 µM, stronger effect = higher value
[6] = reduced mouse 2C T cell binding to pMHC/ICAM-1 vesicles – MLPCN validation set, flow cytometry, LFA-1/ICAM-1 modulator project, pilot screen (AID 2523;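 active = response below a set limit, under 55% cells CD8-positive and vesicle-bound, and CD8 cells' 90th-percentile brightness under 279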;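 as to vesicle binding response: mean PE anti-B7-1 fluorescence of CD8+ cells relative to row control; 100% = QL9-loaded vesicles with DMSO vehicle in the same plate row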); details: 2C mouse CD8+ T cells, at 7 µM, stronger effect = lower value; double positive events: measured here: CD8+/vesicle+ event percentage
[7] = biological target: Integrin beta-1 (Homo sapiens) + Integrin alpha-4 (Homo sapiens) (UniProt P13612+P05556); assay: alpha4beta1 integrin LIBS antibody binding reduction – U937 cells, HUTS-21 mAb, flow cytometry, validation set, VLA-4 allosteric modulator project, pilot screen (AID 2674); details: HUTS-21 LIBS mAb binding, at 6.7 µM, stronger effect = higher value, binding induced by LDV ligand;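 also: antibody binding induced by the VLA-4 ligand LDV present at three times its Kd; 0% = LDV ligand with antibody and no compound and 100% = antibody without LDV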
Chain of Integrin beta-1 (Homo sapiens) + Integrin alpha-4 (Homo sapiens) (P05556 whole entry, looked up): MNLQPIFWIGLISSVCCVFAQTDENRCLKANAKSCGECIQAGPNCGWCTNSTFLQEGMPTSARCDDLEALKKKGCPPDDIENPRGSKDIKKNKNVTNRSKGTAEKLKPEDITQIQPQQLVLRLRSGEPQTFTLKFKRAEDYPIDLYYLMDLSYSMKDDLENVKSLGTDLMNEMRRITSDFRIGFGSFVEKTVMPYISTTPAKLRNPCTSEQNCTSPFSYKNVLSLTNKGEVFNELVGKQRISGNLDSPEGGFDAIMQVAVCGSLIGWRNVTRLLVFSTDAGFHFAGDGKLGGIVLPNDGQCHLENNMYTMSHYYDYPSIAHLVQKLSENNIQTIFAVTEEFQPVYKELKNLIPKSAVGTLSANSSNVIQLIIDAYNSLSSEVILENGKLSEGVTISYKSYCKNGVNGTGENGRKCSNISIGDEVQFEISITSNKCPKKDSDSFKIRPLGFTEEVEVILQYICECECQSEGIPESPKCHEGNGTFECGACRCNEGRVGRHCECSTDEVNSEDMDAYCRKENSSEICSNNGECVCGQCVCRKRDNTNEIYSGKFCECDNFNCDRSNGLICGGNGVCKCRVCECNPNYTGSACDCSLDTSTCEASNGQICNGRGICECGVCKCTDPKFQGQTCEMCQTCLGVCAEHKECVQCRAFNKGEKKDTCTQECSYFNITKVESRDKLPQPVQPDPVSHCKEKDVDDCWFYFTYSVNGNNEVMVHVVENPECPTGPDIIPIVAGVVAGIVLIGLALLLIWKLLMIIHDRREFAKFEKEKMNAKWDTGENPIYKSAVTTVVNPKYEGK
Chain of Integrin beta-1 (Homo sapiens) + Integrin alpha-4 (Homo sapiens) (P13612 whole entry, looked up): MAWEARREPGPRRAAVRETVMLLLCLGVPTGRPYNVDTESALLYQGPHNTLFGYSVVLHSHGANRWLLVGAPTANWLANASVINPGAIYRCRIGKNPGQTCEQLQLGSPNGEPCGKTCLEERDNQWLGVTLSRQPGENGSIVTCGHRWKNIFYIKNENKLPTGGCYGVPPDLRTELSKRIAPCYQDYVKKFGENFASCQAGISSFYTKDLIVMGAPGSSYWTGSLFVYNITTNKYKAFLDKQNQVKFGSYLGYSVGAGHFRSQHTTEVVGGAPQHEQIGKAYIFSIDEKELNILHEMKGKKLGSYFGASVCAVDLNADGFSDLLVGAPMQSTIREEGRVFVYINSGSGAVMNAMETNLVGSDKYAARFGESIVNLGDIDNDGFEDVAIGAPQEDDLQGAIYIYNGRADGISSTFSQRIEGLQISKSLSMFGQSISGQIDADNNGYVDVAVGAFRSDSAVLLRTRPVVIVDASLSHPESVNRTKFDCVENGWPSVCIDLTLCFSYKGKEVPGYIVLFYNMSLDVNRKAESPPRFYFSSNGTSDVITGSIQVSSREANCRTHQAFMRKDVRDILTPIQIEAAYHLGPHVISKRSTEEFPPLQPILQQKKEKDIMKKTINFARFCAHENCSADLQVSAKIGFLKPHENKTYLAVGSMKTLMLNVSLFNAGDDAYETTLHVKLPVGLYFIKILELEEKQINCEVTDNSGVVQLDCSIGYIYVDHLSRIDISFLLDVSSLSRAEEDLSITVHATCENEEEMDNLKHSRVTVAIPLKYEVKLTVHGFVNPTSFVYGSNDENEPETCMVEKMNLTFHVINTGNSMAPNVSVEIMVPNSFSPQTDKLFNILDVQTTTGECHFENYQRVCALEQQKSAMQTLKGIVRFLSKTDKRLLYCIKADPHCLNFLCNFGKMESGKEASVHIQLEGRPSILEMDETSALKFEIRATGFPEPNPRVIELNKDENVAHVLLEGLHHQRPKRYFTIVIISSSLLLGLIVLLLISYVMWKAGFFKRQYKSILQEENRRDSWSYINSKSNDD

[8] = calorie-restriction mimetic ROS inhibitors, yeast – validation compound set, pilot screen (AID 2706;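 active = superoxide response below 65% of plate, a cut near 3 SD across the whole screen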;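 also: yeast exposed to compound for one week at 30 degrees C before staining; 100% = mean of all compound wells on the same plate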); details: S. cerevisiae aging, superoxide DHE fluorescence; at 10 µM; stronger effect = lower value
[9] = biological target: Beta-adrenergic receptor kinase 1 (Homo sapiens) (UniProt P25098); assay: GRK2 binders displacing RNA aptamer, biochemical, validation, human GRK2, bead flow cytometry (AID 488806;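 active = aptamer binding inhibition above 30%, about 3 SD of noise from non-fluorescent compounds; inactive = inhibition at or below 30%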); details: bead-bound GRK2, FAM-aptamer displacement, at 10 µM, stronger effect = higher value
Chain of Beta-adrenergic receptor kinase 1 (Homo sapiens) (P25098 whole entry, looked up): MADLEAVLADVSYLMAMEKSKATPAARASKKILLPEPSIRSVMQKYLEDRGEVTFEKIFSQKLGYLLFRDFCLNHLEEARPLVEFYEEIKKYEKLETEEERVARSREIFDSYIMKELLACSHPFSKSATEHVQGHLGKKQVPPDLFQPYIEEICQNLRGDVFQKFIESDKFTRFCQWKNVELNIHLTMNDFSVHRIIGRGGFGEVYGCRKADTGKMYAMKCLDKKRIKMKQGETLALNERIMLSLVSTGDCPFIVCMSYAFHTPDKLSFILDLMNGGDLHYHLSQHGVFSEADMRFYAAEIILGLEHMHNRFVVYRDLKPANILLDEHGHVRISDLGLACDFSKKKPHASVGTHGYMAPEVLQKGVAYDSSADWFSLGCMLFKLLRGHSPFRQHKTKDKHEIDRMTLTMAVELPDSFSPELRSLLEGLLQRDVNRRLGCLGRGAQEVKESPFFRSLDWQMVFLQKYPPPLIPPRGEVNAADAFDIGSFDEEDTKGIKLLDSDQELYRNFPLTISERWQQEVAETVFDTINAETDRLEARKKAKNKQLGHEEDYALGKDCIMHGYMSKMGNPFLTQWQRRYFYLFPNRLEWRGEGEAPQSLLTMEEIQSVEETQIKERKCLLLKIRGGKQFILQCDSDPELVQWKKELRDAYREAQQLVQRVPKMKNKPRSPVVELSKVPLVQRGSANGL

[10] = biological target: Beta-2 adrenergic receptor (Homo sapiens) (UniProt P07550); assay: agonist-induced loss of surface beta2AR – cell-based, FAP fluorogen, flow cytometry, validation set, pilot screen (AID 504459;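 active = percent response above 42, roughly 3 SD of non-fluorescent test compounds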;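 also: agonist-driven loss of surface beta2AR via internalization measured by FAP dye flow cytometry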); details: Am2.2-beta2AR cells, at 10 µM, stronger effect = higher value
Chain of Beta-2 adrenergic receptor (Homo sapiens) (P07550 whole entry, looked up): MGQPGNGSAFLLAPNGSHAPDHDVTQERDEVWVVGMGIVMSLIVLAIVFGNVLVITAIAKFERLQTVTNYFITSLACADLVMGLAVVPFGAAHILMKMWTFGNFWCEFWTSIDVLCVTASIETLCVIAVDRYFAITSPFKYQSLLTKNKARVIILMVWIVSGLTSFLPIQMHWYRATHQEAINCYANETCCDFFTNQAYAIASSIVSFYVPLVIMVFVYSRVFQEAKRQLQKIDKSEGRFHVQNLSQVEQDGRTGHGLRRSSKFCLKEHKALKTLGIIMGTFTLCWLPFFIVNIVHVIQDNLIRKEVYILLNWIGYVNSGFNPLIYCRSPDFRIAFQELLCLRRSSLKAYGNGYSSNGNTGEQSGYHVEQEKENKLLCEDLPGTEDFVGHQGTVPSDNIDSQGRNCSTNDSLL

[11] = biological target: AP-2 complex subunit beta (Homo sapiens) (UniProt P63010); assay: beta-arrestin/AP2 interaction blockers – biochemical, validation set, GST-AP2 beads, flow cytometry, pilot screen (AID 504541;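 active = inhibition above 54%, about 3 SD of non-fluorescent compounds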;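 also: AP2 carries R879A mutation and is captured from E. coli lysate; bead-bound FITC arrestin peptide fluorescence measuring arrestin peptide binding to AP2; 0% = DMSO wells and 100% = excess unlabeled arrestin peptide control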); details: FITC arrestin peptide, at 10 µM, stronger effect = higher value, AP2 beta2 appendage fragment, R879A mutant
Chain of AP-2 complex subunit beta (Homo sapiens) (P63010 whole entry, looked up, the tested form may be a part, one chain of several): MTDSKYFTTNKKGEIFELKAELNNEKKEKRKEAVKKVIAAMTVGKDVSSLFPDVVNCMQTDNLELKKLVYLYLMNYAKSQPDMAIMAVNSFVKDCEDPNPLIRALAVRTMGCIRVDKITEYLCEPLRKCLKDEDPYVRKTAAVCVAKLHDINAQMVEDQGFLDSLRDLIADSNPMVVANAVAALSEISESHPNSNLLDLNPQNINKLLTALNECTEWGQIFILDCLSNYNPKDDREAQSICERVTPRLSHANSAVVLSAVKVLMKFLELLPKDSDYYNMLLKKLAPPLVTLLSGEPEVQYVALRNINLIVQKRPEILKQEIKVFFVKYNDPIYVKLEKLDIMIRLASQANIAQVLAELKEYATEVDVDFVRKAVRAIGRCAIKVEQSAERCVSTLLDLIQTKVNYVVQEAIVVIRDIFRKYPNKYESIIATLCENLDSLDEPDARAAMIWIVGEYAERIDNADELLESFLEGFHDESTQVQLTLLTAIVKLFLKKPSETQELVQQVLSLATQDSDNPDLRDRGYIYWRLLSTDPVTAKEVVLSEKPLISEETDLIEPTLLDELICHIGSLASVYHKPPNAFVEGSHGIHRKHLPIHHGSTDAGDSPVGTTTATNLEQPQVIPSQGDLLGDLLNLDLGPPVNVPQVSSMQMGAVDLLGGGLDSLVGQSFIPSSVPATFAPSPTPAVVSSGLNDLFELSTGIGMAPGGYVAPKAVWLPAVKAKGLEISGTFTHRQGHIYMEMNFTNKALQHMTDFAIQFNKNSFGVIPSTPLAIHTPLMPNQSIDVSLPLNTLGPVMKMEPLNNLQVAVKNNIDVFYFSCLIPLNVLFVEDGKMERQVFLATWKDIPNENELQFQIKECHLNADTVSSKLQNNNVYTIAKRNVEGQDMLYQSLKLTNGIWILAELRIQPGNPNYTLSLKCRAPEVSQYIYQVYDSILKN

[12] = cytosolic pH regulators acting via V-ATPase – S. cerevisiae, pHLuorin, HTS validation (AID 504600; in the data active = response above about 15%;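 also: plate controls were DMSO for no effect and reference compound for full effect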); details: V-ATPase proton transport, at 10 µM, stronger effect = higher value
[13] = test system: anti-desmoglein-3 scFv antibody binding to human DSG3; assay: blockers of pathogenic pemphigus antibody–desmoglein-3 binding – biochemical, validation compound set, bead-based, flow cytometry, pilot screen (AID 588368;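 active = binding below the plate cutoff, the plate median minus 3 SD, with a reading above zero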;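 also: signal is the median channel fluorescence of bead-bound GFP antibody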); details: Protein G beads, DSG3-Fc, scFv-GFP binding, at 10 µM, stronger effect = lower value
[14] = Nile Red efflux blockade in pump-expressing yeast – validation compound set, multiplex, phenotypic, pilot screen (AID 588506;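 active = efflux inhibition above 0.42, the validation set average plus 4 SD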;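 also: Nile Red retained in cells so higher fluorescence means more efflux inhibition; 0 = negative control wells and 1 = enniatin B 25 µM full block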); details: S. cerevisiae pump-expressing triplex, Nile Red efflux flow cytometry; at 10 µM; stronger effect = higher value; the pumps come from Candida albicans
[15] = biological target: ATP-binding cassette sub-family B member 6 (Homo sapiens) (UniProt Q9NP58); assay: blockers of ABCB6-driven porphyrin uptake – K562-ABCB6 cells, flow cytometry, validation set, pilot screen (AID 588550;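 active = inhibition above the screen-wide mean plus 3 SD, about 51%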;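 also: 0% = DMSO wells and 100% = benzethonium chloride 70 µM positive control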); details: K562-ABCB6 porphyrin accumulation, 1 h, at 10 µM, stronger effect = higher value
Chain of ATP-binding cassette sub-family B member 6 (Homo sapiens) (Q9NP58 whole entry, looked up): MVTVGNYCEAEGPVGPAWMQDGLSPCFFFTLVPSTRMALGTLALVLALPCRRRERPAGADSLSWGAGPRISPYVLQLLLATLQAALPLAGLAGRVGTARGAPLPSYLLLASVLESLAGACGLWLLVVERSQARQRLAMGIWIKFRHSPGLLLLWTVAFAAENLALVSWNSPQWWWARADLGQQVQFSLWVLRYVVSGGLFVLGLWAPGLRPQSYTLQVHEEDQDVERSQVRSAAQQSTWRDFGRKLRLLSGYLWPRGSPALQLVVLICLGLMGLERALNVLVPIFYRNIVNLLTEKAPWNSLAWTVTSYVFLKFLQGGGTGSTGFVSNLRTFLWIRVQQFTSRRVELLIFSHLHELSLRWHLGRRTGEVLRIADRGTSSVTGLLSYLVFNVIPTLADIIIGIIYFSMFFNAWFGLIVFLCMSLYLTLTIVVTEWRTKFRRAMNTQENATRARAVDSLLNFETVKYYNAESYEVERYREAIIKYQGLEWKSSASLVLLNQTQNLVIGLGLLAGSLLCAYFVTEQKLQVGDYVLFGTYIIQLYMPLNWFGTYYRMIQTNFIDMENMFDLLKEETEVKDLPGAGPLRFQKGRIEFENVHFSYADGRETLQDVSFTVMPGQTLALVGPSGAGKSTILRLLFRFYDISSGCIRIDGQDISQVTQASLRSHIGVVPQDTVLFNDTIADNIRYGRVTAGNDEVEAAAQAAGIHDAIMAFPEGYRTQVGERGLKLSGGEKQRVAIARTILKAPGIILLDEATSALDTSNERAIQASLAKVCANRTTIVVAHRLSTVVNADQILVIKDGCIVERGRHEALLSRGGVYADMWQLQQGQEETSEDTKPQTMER

[16] = AML differentiation inducers, ER-HoxA9 marrow cells – cell-based, GFP/MAC1 double positive, flow cytometry, validation set, primary screen (AID 588685;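 active = differentiation response of at least 50%, scaled between solvent and reference control, from cells with both markers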;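 also: compound exposure lasts four days before antibody staining and flow analysis; 0% = DMSO wells and 100% = 5 µM fulvestrant positive control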); details: stronger effect = higher value, normalized: vehicle 0, fulvestrant 100

Row | Compound | percent of DMSO control GFP [1] | GFP response vs DMSO [2] | percent response of DMSO control [3] | GFP response vs DMSO [4] | GFP response, % of DMSO [5] | double positive events [6] | vesicle binding response [6] | inhibition [7] | superoxide response (% of plate) [8] | aptamer binding inhibition [9] | response [10] | inhibition [11] | response [12] | binding (% of control) [13] | efflux inhibition (fraction of control) [14] | inhibition [15] | differentiation response [16]
1 | CCOC(=O)c1c(C)oc2c1C(=O)c1ccccc1C2=O | 111% (inactive) | 102% (inactive) | 107% (inactive) | 104% (inactive) | 99.9% (inactive) | 59.4% | 316% (inactive) | -16.1% (inactive) | 126% (inactive) | 5% (inactive) | 3.7% (inactive) | 0.55% (inactive) | 0.26% (inactive) | 96.7% (inactive) | -0.22 (inactive) | -26% (inactive) | -0.36% (inactive)
2 | O=C(CSCc1ccccc1)NCCCN1CCOCC1 | 97.9% (inactive) | 106% (inactive) | 104% (inactive) | 98% (inactive) | 107% (inactive) | 62.4% | 197% (inactive) | 12.3% (inactive) | 114% (inactive) | 3% (inactive) | -1.38% (inactive) | -9.56% (inactive) | 3.45% (inactive) | 102% (inactive) | 0.17 (inactive) | 15% (inactive) | -14.8% (inactive)
3 | C/C(=N\NC(=O)C1(C)CC1(Br)Br)c1ccc([N+](=O)[O-])cc1 (stereo not drawn) | 105% (inactive) | 99.3% (inactive) | 105% (inactive) | 85.5% (inactive) | 104% (inactive) | 65.3% | 390% (inactive) | -0.45% (inactive) | 83.6% (inactive) | 6% (inactive) | -9.52% (inactive) | -5.83% (inactive) | 26.1% (active) | 98.5% (inactive) | -0.17 (inactive) | 1% (inactive) | 13.9% (inactive)
4 | CCC1(c2ccccc2)NC(=S)N(c2ccc(C)c(C)c2)N1 (stereo not drawn) | 100% (inactive) | 106% (inactive) | 105% (inactive) | 108% (inactive) | 108% (inactive) | 59.8% | 184% (inactive) | 5.69% (inactive) | 107% (inactive) | 2% (inactive) | -12.6% (inactive) | 1.79% (inactive) | 2.75% (inactive) | 105% (inactive) | 0.04 (inactive) | 3% (inactive) | -12.9% (inactive)
5 | O=C1[C@@H]2[C@H](Cc3ccc(O)cc3)N[C@]3(C(=O)Nc4ccccc43)[C@@H]2C(=O)N1c1ccc(F)cc1 | 106% (inactive) | 103% (inactive) | 100% (inactive) | 90.1% (inactive) | 91.9% (inactive) | 61.1% | 1070% (inactive) | 14.1% (inactive) | 90% (inactive) | 2% (inactive) | -3.4% (inactive) | 3.35% (inactive) | -0.08% (inactive) | 92.2% (inactive) | 0.3 (inactive) | 0% (inactive) | 6.11% (inactive)
6 | O=C(O)Cc1ccc(O)c(F)c1 | 91.5% (inactive) | 135% (inactive) | 101% (inactive) | 80.9% (inactive) | 91% (inactive) | 61.7% | 175% (inactive) | -9.06% (inactive) | 111% (inactive) | 4% (inactive) | -7.58% (inactive) | 5.41% (inactive) | 1.04% (inactive) | 100% (inactive) | 0.19 (inactive) | 10% (inactive) | -4.09% (inactive)
7 | CC(C(=O)O)c1cccc(C(=O)c2ccccc2)c1 (stereo not drawn) | 102% (inactive) | 107% (inactive) | 97.6% (inactive) | 110% (inactive) | 107% (inactive) | 67.3% | 145% (inactive) | 4.27% (inactive) | 97.3% (inactive) | 4% (inactive) | 6.64% (inactive) | -7.83% (inactive) | -2.55% (inactive) | 101% (inactive) | 0.36 (inactive) | 20% (inactive) | -7.5% (inactive)
8 | O=C(CS(=O)(=O)Cc1ccccc1)NCc1ccc2c(c1)OCO2 | 88% (inactive) | 123% (inactive) | 88.6% (inactive) | 81.4% (inactive) | 95.2% (inactive) | 63.3% | 123% (inactive) | -3.24% (inactive) | 92% (inactive) | 1% (inactive) | -3.4% (inactive) | -1.72% (inactive) | -0.1% (inactive) | 104% (inactive) | -0.24 (inactive) | -87% (inactive) | 5.73% (inactive)
9 | C#C[C@]1(O)CC[C@H]2[C@@H]3CCc4cc(OC5CCCC5)ccc4[C@H]3CC[C@@]21C | 101% (inactive) | 104% (inactive) | 88.6% (inactive) | 126% (inactive) | 113% (inactive) | 62.7% | 213% (inactive) | 14.2% (inactive) | 97.7% (inactive) | -1% (inactive) | -9.24% (inactive) | -1.15% (inactive) | 6.88% (inactive) | 105% (inactive) | 0.38 (inactive) | 3% (inactive) | 0% (inactive)
